ALOX12 inhib – inhibitors of human 12-lipoxygenase (ALOX12). P18054. purified 12-hLO, xylenol orange hydroperoxide absorbance. Potency, µM (titrated, usually from 57.1 µM), without a hit: at the top dose activity change, negative = inhibition, usual class: inhibitors. 150,000 compounds, 0.12% hits; also: potency is read from the fitted curve at half-maximal effect; nearly all actives have a fitted effect of over 55% in size
Target sequence (P18054 whole entry, looked up): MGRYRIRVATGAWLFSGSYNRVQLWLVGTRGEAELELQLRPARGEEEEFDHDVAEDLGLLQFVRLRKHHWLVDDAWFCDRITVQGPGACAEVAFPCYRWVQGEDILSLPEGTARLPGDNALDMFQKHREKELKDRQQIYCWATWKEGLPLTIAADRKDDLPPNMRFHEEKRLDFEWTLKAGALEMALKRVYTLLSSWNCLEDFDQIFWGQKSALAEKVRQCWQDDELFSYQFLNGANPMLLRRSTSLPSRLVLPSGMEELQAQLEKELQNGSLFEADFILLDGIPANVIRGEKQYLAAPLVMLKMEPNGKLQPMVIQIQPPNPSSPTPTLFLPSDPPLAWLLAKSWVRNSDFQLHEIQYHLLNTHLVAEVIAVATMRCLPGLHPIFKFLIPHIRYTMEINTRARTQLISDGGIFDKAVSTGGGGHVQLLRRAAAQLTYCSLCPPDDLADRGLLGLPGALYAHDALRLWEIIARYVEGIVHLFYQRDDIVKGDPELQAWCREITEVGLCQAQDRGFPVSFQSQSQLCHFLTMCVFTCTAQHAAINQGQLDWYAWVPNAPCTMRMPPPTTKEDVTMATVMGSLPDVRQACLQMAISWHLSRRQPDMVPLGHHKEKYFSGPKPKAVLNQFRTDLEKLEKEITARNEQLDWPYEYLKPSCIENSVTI
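Purified human 12hLO (150 nM final) was preincubated with compounds for 15 min at room temperature in 25 mM Hepes pH 7.0, 0.01% Triton X-100, then reacted with 40 uM arachidonic acid for 30 min. Hydroperoxide was detected with ferrous iron/xylenol orange.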
ALOX15B inhib – blocks human 15-lipoxygenase 2 activity; Potency, µM (titrated, usually from 57.1 µM), inactives show top-dose activity change, negative = inhibition, hits mostly inhibitors; purified 15hLO-2, xylenol orange hydroperoxide absorbance; AID 881; O15296; 110,000 compounds, 0.56% hits; also: potency is read from the fitted curve at half-maximal effect; nearly all actives have a fitted effect of over 60% in size
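Purified human 15hLO-2 (50 nM) preincubated 15 min with compound, then 45 uM arachidonic acid for 90 min at RT in 25 mM Hepes pH 7.5, 0.01% Triton X-100. Hydroperoxide detected by Fe-xylenol orange; 573/405 nm absorbance ratio.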
IMPase cell inh – IMPase inhibition in cells | P97697 | CHO-M1 cells, IP1 accumulation, HTRF TR-FRET ratio | inhibition (IP1 accumulation), % at 46.1 µM | 120,000 tested, under 10 active | AID 901; active = well fitted curve in the direction sought with a large enough effect in the signal ratio, not every such curve was filed as active; inconclusive = small, poorly fitted or top-dose-only effect, or a change in a side signal; inactive = no such curve, though single readings can be large or run the other way; the % refers to the signal ratio;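 also: cells stimulated with carbachol in lithium chloride buffer; plate controls were DMSO basal wells for no effect and reference inhibitor wells for full effect; higher means more IMPase inhibition seen as more IP1 and lower FRET ratio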
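The IP-One HTRF competitive assay in carbachol-stimulated CHO-M1 cells quantifies cellular IP1. Compounds spanned up to 46 uM final, and activity is expressed as AC50 from concentration-response fits of the ratio and donor data.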
PNC assembly inh – inhibitors of perinucleolar compartment assembly; AID 2417; activity change (PNC), negative = inhibition, % at 10 µM; PC3M PTB-GFP, PNC prevalence imaging, 16 h; stronger effect = lower value; 140,000 compounds, 3.1% hits;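 active = readout at or below -70, meaning at least 70% loss of cells showing the perinucleolar compartment, a nuclear body marking cancer cells; inconclusive = readout between -30 and a set limit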;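 also: plate controls were DMSO wells for no effect and camptothecin positive control wells for full effect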
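Compounds are pinned in duplicate onto adhered PC3M cells stably expressing GFP-tagged PTB and incubated 16 h at 37 C. Cells are then fixed, nuclei stained with Hoechst, and PNC-positive cells counted.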
* marks the source's active call; other numbers are inactive results; ? = inconclusive; . = no result given; ! = not confirmed by another sample; [ ] = remark or other dose. Only some compounds are listed: those with a hit (about 3% of all), similar ones and a draw of the others. Unless noted, calls follow the shape of the dose curve; as a rule, active = well fitted curve in the direction sought with a large enough effect; inconclusive = small, poorly fitted or top-dose-only effect, or another doubt; inactive = no such curve, though single readings can be large; an effect the other way counts as inactive or inconclusive. Unless noted, % is scaled to controls: 0 for no effect and ±100 for the full control effect.

SMILES	ALOX12 inhib	ALOX15B inhib	IMPase cell inh	PNC assembly inh
c1ccc(-c2c(-c3ccccc3)n(Cc3ccco3)c3ncnc(NCCCn4ccnc4)c23)cc1	-5.3%	47.7%	9.6	-16.0
N#CC1(C#N)C2=C(CCCC2)NC(c2ccccc2)C1(C#N)C#N (configuration not stated)	-22.4%	-14.4%	5.5	5.0
CC(C)(C)OC(=O)N1CCC[C@H]1c1nnc(SCc2ccc(Cl)cc2Cl)o1	-14.8%	0.7%	20.3	33.8
COc1ccc(S(=O)(=O)Nc2cc(Sc3ncn[nH]3)c(O)c3ccccc23)cc1	?	3.98µM*	20.5	-27.7
Nc1ccc(CC2SC(=O)NC2=O)cc1 (configuration not stated)	-1.9%	0.2%	-1.3	-24.0
CSc1nc(C)cc(-n2ccc(=O)[nH]c2=O)n1	0.6%	0.9%	-1.2	40.6
COc1cc(/C=C/C(=O)OCC(=O)NC(=O)NC(C)C)ccc1OCC#N	2.6%	.	.	-85.1*
Cc1ccc(C)c(NC(=S)NNC(=O)c2csc3c2CCC(C)C3)c1 (configuration not stated)	?	-53.1%	-6.0	-113.5*
CCOC(C)(C)C	-3.4%	-7.2%	.	.
CCCCOc1cc(C(=O)NCCN(CC)CC)c2ccccc2n1	-6.9%	35.4%	3.4[20.6 µM]	-114.6*!
Cc1nnsc1C(=O)Nc1cc(Cl)ccc1Cl	-0.8%	.	?	-21.1
CN1CCN(C2=Cc3ccccc3Sc3cc(F)c(Cl)cc32)CC1	-9.2%	.	22.1	-6.4
N#CCC1c2ccccc2CCN1C(=O)Nc1ccc(Cl)cc1 (configuration not stated)	2.3%	2.8%[11.4 µM]	7.5[1.84 µM]	-80.9*
NC(=O)CN1CCOCCOCCOCCOCCOCC1	-4.8%	-0.8%	-2.2	19.7
CCCCN(CC)S(=O)(=O)c1ccc(C(=O)N=c2sc3cc(NC(C)=O)ccc3n2C)cc1	2.2%	.	-28.8	34.4
CN1CCN(CC(=O)Nc2ccc(Oc3ccccc3)cc2)CC1	3.8%	34.3%	?	13.0
Cc1noc(C)c1C(=O)N1CCC2(CC1)CCN(C(c1ccccc1)c1ccccc1)CC2	1.6%	7.9%	.	.
Nc1nonc1C(=O)NCCNC(=O)c1cccs1	-0.8%	-6.4%	0.2	28.2
O=C(CSc1nc(O)cc(=O)n1-c1ccccc1)Nc1ccc2c3c(cccc13)CC2	-23.8%	.	.	16.1
Cc1ccc(C(=O)OCC(=O)Nc2ccc3c(c2)OCO3)o1	3.0%	.	-8.2	-100.0*
Cc1ccc(NC(=O)COC(=O)Cn2c(C)csc2=O)cc1C	2.8%	2.6%	-6.2	28.8
C[C@@H]1C(=O)N(C)C(=O)c2nc[nH]c21	-3.7%	3.3%	-0.7	.
Cc1c(-n2c(SCC(=O)O)nnc2-c2ccccc2Cl)c(=O)n(-c2ccccc2)n1C	3.1%	-1.5%	0.1	-97.1*
Clc1ccc(Cc2nc(-c3cccnc3)no2)cc1	-3.0%	2.6%	-8.4	-92.7*
Cc1cc(C)c(S(=O)(=O)Nc2ccc[nH]c2=O)c(C)c1	12.1%	4.4%	-5.2	-8.3
SMILES	ALOX12 inhib	ALOX15B inhib	IMPase cell inh	PNC assembly inh
Cc1cnc(CNc2ncnc3ccc(-c4ccccc4C)cc23)cn1	.	-2.7%	.	.
COc1ccc(CNC(=O)c2cccs2)cc1	-9.0%	-0.1%	0.5	-100.0*
CCN(CC)S(=O)(=O)c1cccc(C(=O)N2CC(O)CC2C(=O)O)c1 (configuration not stated)	2.4%	-2.4%	10.0	-106.5*
COc1ccc(O)c(/C=c2/sc3nc4cc(C)c(C)cc4n3c2=O)c1	-1.0%	24.2%	9.9	?
CC1(OC(=O)C2CCCC2)C(=O)C=C2C=C(c3ccsc3)N(c3cccc(C#N)c3)C=C2C1=O (configuration not stated)	-24.8%[11.4 µM]	.	.	.
O=C(CC(=O)NC1CCCCC1)N/N=C/c1cccc2ccccc12	-2.6%	7.2%[11.4 µM]	7.0[1.84 µM]	-85.5*
C=CCOc1nc2c(c(=O)n(C)c(=O)n2C)n1C	-0.2%	1.3%	-3.8	-0.8
S=c1[nH]nc(-c2ccco2)n1C1CCCCC1	2.1%	.	-11.7	-84.7*
Oc1ccc(NCc2ccccc2OCc2ccccc2F)cc1	?	12.6µM*	15.4	14.6
Cc1cc(C)c2c(c1)[C@@H]1C=CC[C@@H]1[C@H](c1ccc(S(=O)(=O)N3CCOCC3)cc1)N2	-0.1%	.	.	-80.9*
N#C/C(=N\O)c1nc(-c2ccccc2)cs1	-9.2%	-18.2%	-8.8	-126.9*!
COc1ccc(-c2oc3ncn4nc(COc5ccc(C)cc5)nc4c3c2-c2ccc(OC)cc2)cc1	.	.	-3.3	.
COc1cccc(C2=CC(c3cccc(OC)c3OC)n3nnnc3N2)c1 (configuration not stated)	-5.1%	-11.7%	1.3	-86.6*
c1cncc(-c2cccnc2)c1	0.4%	.	-1.6	42.3
CCOC(=O)c1oc2ccc(CNC(C)(C)C)c(Cl)c2c1C	-11.1%	.	10.4	-118.9*
O=C(/C=C/c1ncc(C(F)(F)F)cc1Cl)OCc1ccccc1	1.5%	-12.8%[11.4 µM]	1.0[1.84 µM]	16.8
Cn1c2c(c(=O)n(C)c1=O)CN(CCCN1CCOCC1)CN2	0.5%	-4.0%	-4.6	-84.1*
CCc1nc2ccccc2n1CC(C)C(=O)O (configuration not stated)	-2.6%	.	5.1	-100.0*
Nc1ccccc1C(=O)CC(N)C(=O)O (configuration not stated)	-1.0%	-4.6%	-1.7	.
Cc1ccc(NC(=O)C2C3/C=C\CCCCC32)cc1 (configuration not stated)	-4.3%	.	-2.6	-81.1*
COC(=O)C1=C(C)NC(C)=C(C(=O)OC)C1C1CC=CCC1 (configuration not stated)	-6.3%	.	?	-103.7*
COc1ccc(OC)c(N=c2ssnc2Cl)c1	8.91µM*	25.1µM*	1.5	-15.1
CC(=O)Nc1ccc2c(c1)N(C(=O)CN(C)C)c1ccccc1CC2	6.5%	1.2%	1.9	19.3
CCOc1ccccc1N1C(=O)CC(Nc2ccc(N3CCOCC3)cc2)C1=O (configuration not stated)	?	15.8µM*	0.8	12.2
O=C1CCCc2nn(-c3ccccc3)c(-c3ccncc3)c21	-3.8%	-2.9%	?	8.2
SMILES	ALOX12 inhib	ALOX15B inhib	IMPase cell inh	PNC assembly inh
Cn1ccc(C(=O)Nc2ccc(Br)cc2Br)n1	-1.0%	.	.	15.5
NC(=S)c1ccc[n+]([C@@H]2O[C@@H](COP(=O)([O-])OP(=O)(O)OC[C@@H]3O[C@@H](n4cnc5c(N)ncnc54)[C@@H](OP(=O)(O)O)[C@H]3O)[C@@H](O)[C@H]2O)c1	-9.5%	11.0%	-5.1	.
CN(C)CCCN1C(=O)C(=O)/C(=C(/O)c2ccc3c(c2)OCCO3)C1c1ccco1 (configuration not stated)	-1.7%	-4.8%	-5.9	-86.0*
C/C(CC(=O)NCc1ccco1)=N\NC(=O)COc1ccc(C)cc1	-4.2%	.	1.6	13.7
Cc1cccn2c(=O)c3cc(C(=O)NC4CCCC4)c(=N)n(C4CCCC4)c3nc12	-3.8%	6.3%[2.29 µM]	11.4	-21.7
Cc1cc(OCC(=O)C(C)(C)C)c2c(C)c(C)c(=O)oc2c1	-2.3%	-1.1%	4.8	-100.0*
Cc1ccc(NC2=C/C(=N\S(=O)(=O)c3cccs3)c3ccccc3C2=O)c(C)c1	-3.9%	.	28.0	-22.4
Cc1sc(NC(=O)c2cccs2)c(C(=O)OC(C)C)c1C	3.4%	.	-2.9	-100.0*
CCOC(=O)N1CCN(C(=O)c2ccc(-n3c(=S)[nH]c4ccccc4c3=O)cc2)CC1	3.4%	.	-7.4	121.7
O=C1C(Cl)=C(N2CCOCC2)C(=O)N1c1ccccc1Cl	-10.7%	10.6%	-0.1	28.0
Cc1cccc(NC2=C/C(=N/S(=O)(=O)c3cccs3)c3ccccc3C2=O)c1	0.4%	.	.	-97.0*

Screening data: PubChem, National Center for Advancing Translational Sciences (NCATS)
